About 8,800 targets were measured; listed, in parts, are those with a hit and a random draw of the rest. About 0.5% of all pairs of compound and target were hits. Unmarked numbers belong to inactive results.
Columns and labels:
Assay in all cases: log2 fold change, soluble protein after heating vs DMSO (PISA); higher = thermal stabilisation; K562 lysate, 10 uM; active = over 0.2 and 3.5 SD of the protein, either way, in both replicates (recomputed)
barasertib = compound: CCN(CCCOc1ccc2c(Nc3cc(CC(=O)Nc4cccc(F)c4)[nH]n3)ncnc2c1)CCOP(=O)(O)O [barasertib]
Outline: (§1)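 K562 pellets were dounce-homogenised in PBS pH 7.4 containing 1 mM MgCl2, and the crude extract, at 1 mg/mL protein, was exposed to 10 μM compound for 30 min. Aliquots were heated for 3 min across 48°C-58°C, pooled, brought to 0.5% NP-40 at 4°C and spun at 21,000xg for 90 min, with the supernatant taken as soluble protein. TMTpro 16plex LC-MS/MS with equalised channel sums quantified that protein. Values are log-two fold changes in thermal stability relative to solvent controls, taken from duplicates.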

[1] = compound: CCn1cc(-c2ccnc3[nH]c(-c4cccc(CN(C)C)c4)cc23)c(-c2ccc(NC(=O)N(C)C)cc2)n1
Outline: as §1

[2] = compound: CN1CCC(CNc2ccc3ncc(-c4cccc(OC(F)(F)F)c4)n3n2)CC1
Outline: as §1

vemurafenib = compound: CCCS(=O)(=O)Nc1ccc(F)c(C(=O)c2c[nH]c3ncc(-c4ccc(Cl)cc4)cc23)c1F [vemurafenib]
Outline: as §1

[3] = compound: CCCS(=O)(=O)Nc1ccc(F)c(C(=O)c2c[nH]c3ncc(Cl)cc23)c1F
Outline: as §1

[4] = compound: CC[C@@H]1C(=O)N(C)c2cnc(Nc3ccc(C(=O)NC4CCN(C)CC4)cc3OC)nc2N1C1CCCC1
Outline: as §1

volasertib = compound: CC[C@@H]1C(=O)N(C)c2cnc(Nc3ccc(C(=O)N[C@H]4CC[C@H](N5CCN(CC6CC6)CC5)CC4)cc3OC)nc2N1C(C)C [volasertib]
Outline: as §1

[5] = compound: CCn1c(C(=O)N(C2CC2)C2CC2)cc2c3c(ncn3C)c(Nc3cc(C)n(C)n3)nc21
Outline: as §1

saracatinib = compound: CN1CCN(CCOc2cc(OC3CCOCC3)c3c(Nc4c(Cl)ccc5c4OCO5)ncnc3c2)CC1 [saracatinib]
Outline: as §1

sotrastaurin = compound: CN1CCN(c2nc(C3=C(c4c[nH]c5ccccc45)C(=O)NC3=O)c3ccccc3n2)CC1 [sotrastaurin]
Outline: as §1

UniProt P22692, sequence (P22692 whole entry, looked up): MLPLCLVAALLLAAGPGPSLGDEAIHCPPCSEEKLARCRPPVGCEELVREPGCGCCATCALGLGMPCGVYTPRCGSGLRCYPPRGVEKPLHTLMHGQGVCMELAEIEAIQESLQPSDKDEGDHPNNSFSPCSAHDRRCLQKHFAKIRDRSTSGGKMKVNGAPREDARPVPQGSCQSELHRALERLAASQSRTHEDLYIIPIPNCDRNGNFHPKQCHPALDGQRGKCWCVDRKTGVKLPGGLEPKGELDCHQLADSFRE
UniProt Q9UKP3, sequence (Q9UKP3 whole entry, looked up): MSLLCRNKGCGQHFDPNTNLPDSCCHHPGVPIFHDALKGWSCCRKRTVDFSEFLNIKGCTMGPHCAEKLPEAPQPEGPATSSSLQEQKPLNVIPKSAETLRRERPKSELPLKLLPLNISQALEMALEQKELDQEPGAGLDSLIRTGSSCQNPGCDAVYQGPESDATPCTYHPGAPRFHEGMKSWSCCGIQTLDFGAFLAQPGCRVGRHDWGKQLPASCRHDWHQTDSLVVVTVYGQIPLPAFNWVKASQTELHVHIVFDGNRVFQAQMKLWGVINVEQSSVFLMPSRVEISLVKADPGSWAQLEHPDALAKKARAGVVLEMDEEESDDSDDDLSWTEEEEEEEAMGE
UniProt Q9H9Y4, sequence (Q9H9Y4 whole entry, looked up): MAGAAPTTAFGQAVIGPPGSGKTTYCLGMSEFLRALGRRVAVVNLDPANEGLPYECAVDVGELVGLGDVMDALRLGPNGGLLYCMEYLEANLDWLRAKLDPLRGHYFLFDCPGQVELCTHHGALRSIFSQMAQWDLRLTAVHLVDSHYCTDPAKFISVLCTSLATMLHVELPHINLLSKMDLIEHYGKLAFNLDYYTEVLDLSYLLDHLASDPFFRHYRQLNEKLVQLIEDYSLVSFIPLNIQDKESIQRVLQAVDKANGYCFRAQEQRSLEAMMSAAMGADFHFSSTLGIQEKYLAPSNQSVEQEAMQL
UniProt Q9P2P5, sequence (Q9P2P5 whole entry, looked up): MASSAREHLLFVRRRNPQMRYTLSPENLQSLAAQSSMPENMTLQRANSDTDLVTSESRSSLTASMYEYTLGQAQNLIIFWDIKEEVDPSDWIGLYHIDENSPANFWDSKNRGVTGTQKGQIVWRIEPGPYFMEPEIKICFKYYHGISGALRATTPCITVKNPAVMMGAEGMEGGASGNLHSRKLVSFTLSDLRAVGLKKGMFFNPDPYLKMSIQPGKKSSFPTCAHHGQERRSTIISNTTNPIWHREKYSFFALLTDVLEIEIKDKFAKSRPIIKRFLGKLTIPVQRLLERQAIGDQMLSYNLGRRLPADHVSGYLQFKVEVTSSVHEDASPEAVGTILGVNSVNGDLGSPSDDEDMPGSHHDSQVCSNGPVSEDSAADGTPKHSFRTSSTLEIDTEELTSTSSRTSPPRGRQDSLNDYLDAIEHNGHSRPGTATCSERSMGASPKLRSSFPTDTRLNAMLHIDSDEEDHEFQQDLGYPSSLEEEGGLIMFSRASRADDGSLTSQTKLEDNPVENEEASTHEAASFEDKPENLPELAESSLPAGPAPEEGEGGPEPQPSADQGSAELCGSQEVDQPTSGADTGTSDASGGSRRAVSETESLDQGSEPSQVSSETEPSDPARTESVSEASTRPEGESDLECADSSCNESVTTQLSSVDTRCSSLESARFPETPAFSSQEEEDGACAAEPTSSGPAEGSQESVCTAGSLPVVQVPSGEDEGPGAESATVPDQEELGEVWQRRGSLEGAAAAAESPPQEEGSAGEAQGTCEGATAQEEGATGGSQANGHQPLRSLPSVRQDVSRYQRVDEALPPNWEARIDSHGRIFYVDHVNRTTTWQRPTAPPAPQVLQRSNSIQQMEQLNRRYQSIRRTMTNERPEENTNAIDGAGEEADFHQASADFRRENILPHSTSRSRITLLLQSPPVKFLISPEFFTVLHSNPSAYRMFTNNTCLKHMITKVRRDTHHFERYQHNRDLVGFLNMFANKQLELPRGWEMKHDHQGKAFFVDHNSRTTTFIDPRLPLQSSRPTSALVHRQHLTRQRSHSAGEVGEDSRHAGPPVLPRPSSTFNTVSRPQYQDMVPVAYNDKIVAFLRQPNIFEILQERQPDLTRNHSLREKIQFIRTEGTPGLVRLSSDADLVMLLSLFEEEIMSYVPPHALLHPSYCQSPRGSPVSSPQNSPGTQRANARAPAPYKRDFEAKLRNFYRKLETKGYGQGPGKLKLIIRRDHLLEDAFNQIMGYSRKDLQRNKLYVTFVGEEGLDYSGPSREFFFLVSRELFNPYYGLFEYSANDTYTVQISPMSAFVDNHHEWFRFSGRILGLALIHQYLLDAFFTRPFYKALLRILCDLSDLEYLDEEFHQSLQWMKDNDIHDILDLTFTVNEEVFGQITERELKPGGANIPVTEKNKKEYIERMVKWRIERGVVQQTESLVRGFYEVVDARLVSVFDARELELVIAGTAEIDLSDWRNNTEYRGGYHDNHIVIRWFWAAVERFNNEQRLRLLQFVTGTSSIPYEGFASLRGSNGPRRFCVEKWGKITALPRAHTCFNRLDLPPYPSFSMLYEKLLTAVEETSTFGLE
UniProt Q96A47, sequence (Q96A47 whole entry, looked up): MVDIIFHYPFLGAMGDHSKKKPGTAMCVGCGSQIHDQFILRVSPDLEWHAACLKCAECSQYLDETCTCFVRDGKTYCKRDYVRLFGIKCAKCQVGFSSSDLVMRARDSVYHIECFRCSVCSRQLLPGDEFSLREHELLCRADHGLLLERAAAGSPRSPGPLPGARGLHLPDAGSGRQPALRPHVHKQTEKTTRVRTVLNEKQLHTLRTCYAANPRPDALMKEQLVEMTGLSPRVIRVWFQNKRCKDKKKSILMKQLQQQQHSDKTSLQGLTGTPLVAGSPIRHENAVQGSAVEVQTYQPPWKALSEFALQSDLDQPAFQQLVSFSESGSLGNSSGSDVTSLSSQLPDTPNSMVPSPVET
UniProt P20839, sequence (P20839 whole entry, looked up): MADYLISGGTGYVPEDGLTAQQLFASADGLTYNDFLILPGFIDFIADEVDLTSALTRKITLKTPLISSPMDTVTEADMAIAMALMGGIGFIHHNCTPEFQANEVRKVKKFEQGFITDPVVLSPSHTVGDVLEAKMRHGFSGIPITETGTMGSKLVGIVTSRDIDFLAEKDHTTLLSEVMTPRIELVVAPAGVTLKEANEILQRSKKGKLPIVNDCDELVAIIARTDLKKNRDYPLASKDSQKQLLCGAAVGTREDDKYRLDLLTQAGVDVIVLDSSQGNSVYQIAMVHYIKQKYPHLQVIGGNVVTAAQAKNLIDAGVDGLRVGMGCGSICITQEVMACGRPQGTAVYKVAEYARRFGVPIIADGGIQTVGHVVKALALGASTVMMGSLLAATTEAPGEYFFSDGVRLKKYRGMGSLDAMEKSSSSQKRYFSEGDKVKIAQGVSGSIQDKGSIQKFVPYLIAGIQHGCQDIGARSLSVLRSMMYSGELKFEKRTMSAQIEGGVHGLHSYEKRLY
UniProt Q9Y573, sequence (Q9Y573 whole entry, looked up): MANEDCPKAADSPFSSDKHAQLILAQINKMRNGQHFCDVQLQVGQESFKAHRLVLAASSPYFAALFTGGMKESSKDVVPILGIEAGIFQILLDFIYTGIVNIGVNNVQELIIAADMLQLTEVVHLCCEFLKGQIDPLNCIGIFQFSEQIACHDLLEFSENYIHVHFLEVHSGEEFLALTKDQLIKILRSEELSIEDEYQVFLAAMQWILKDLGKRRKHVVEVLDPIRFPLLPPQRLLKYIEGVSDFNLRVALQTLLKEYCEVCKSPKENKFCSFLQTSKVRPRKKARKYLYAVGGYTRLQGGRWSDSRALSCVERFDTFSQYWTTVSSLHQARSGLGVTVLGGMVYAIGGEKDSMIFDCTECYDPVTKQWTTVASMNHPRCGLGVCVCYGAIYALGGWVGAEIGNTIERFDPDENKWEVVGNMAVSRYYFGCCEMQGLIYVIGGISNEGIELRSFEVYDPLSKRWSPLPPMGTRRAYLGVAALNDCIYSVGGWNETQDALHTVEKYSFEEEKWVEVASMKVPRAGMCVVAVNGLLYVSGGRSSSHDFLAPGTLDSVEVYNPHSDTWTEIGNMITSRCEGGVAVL
UniProt Q14103, sequence (Q14103 whole entry, looked up): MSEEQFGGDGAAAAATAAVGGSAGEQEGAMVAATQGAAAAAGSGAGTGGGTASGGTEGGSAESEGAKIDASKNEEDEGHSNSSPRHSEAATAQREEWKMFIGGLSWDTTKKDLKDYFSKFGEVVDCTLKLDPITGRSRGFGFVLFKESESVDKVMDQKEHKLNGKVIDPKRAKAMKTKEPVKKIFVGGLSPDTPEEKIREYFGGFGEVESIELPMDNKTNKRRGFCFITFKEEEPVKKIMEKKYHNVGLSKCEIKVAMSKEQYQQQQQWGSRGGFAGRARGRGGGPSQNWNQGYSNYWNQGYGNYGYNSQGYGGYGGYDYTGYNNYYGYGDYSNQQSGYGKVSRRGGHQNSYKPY
UniProt O43824, sequence (O43824 whole entry, looked up): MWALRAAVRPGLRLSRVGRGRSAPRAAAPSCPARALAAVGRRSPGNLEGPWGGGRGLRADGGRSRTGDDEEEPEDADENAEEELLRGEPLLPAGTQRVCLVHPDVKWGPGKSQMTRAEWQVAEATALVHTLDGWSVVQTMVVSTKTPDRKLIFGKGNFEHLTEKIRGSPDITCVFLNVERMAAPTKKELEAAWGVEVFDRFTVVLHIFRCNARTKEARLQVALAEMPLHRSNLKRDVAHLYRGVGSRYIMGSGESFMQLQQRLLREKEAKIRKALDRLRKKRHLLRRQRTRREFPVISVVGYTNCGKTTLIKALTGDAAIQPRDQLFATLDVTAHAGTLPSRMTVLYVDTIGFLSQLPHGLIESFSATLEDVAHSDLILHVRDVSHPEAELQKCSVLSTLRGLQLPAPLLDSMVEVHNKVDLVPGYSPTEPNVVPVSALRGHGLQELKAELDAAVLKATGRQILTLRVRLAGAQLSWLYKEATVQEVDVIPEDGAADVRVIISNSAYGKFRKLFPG

Target	log2 fold change (barasertib)	log2 fold change [1]	log2 fold change [2]	log2 fold change (vemurafenib)	log2 fold change [3]	log2 fold change [4]	log2 fold change (volasertib)	log2 fold change [5]	log2 fold change (saracatinib)	log2 fold change (sotrastaurin)
HNRNPUL1 (UniProt M0R247)	0.109	0.004	0.037	–	–	–	–	–	–	–
GPN2 (UniProt Q9H9Y4)	–	0.009	0.019	-0.027	0.026	-0.098	-0.028	0.072	0.003	0.021
JAK3 (UniProt P52333)	0.064	0.524	-0.488	-0.127	0.014	–	-0.062	–	–	0.014
GPLD1 (UniProt P80108)	–	–	–	–	–	–	–	–	0.236	-0.13
ITPR2 (UniProt Q14571)	–	–	–	–	-0.044	–	0.336	-0.222	0.088	–
IGFBP4 (UniProt P22692)	-0.281	-0.063	0.009	–	-0.171	–	-0.002	0.04	0.016	-0.028
HNRNPD isoform 2 (UniProt Q14103)	-0.052	0.857 (active)	-0.135	0.011	0.002	0.022	0.029	-0.036	0	-0.08
IPP (UniProt Q9Y573)	–	0.057	-0.014	-0.102	0.056	0.169	-0.162	0.006	-0.035	–
IRS2 (UniProt Q9Y4H2)	-0.019	-0.698	0.341	–	0.026	–	-0.073	0.047	0.013	-0.025
HECW2 (UniProt Q9P2P5)	–	–	–	0.026	–	-0.213	–	-0.04	0.055	0.065
H3-3A (UniProt P84243)	0.067	0.027	-0.025	0.027	0.015	-0.017	-0.006	–	–	-0.028
GTF2A1 (UniProt P52655)	0.018	0.033	-0.042	-0.028	0.01	0.042	0.035	0.015	-0.004	0.024
HDAC3 (UniProt E7ESJ6)	–	–	–	–	0.031	–	-0.16	–	–	–
HSPA8 (UniProt E9PN89)	-0.041	-0.366	0.32	–	-0.06	0.057	-0.005	-0.114	-0.01	0.308
HNRNPM (UniProt M0QZM1)	0.229	–	–	-0.027	–	0.171	–	–	-0.066	-0.054
ITGB1BP2 (UniProt Q9UKP3)	–	-0.032	0.443	0.045	–	-0.07	–	–	0.005	–
GTPBP6 (UniProt O43824)	–	-0.062	-0.096	-0.089	–	0.32	–	–	-0.166	–
IRF2BPL (UniProt Q9H1B7)	0.024	-0.195	0.111	-0.039	0.026	0.04	0.001	0.022	0.025	-0.005
IMPDH1 isoform 6 (UniProt P20839)	-0.01	-0.128	0.021	-0.006	-0.015	0.003	-0.002	-0.006	0.003	-0.024
HNRNPL, A0A3B3ITJ4	0.14	–	–	–	0.087	–	-0.072	–	–	–
HSPBAP1 (UniProt Q96EW2)	0.012	-0.293	-0.038	–	0.04	0.155	0.044	-0.058	-0.054	0.027
GYPA, A0A2R8Y7F9	0.066	-0.812	0.25	–	–	–	–	–	–	–
ISL2 (UniProt Q96A47)	-0.108	0.832 (active)	-0.397 (active)	–	–	–	–	0.018	0.028	-0.107
